Shown are actives, neighbours in structure and some others; about 7.5% of the full set was active somewhere.
FLuc modulator – qHTS profiling assay for firefly luciferase inhibitor/activator using purifed enzyme and Km concentrations of substrates (counterscreen for miR-21 project); Luciferin 4-monooxygenase (Photinus pyralis), P08659; purified FLuc, Km substrates, luminescence inhibition; Potency, µM (highest dose often 57.5 µM), usual class: inhibitors; 360,000 compounds, 6.9% hits; AID 588342, 2011; further: nearly all actives have a fitted effect of over 55% in size
Target sequence (P08659 whole entry, looked up): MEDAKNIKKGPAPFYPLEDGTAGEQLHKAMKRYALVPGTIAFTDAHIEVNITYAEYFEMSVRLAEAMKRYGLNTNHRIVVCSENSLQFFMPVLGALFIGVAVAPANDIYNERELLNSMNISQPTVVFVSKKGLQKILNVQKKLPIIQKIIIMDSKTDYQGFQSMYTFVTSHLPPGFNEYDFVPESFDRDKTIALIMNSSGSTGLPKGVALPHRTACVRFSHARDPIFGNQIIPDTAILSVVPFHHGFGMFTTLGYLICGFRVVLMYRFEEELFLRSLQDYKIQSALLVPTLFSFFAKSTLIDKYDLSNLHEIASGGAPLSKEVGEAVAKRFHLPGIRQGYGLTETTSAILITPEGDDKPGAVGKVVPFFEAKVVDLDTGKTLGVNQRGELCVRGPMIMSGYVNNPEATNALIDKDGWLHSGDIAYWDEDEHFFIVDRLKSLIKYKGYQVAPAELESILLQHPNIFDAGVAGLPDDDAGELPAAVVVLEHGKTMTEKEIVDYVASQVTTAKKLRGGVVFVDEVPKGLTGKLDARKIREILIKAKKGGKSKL
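Purified P. pyralis luciferase, 10 nM final, with Km-level 10 uM D-luciferin and 10 uM ATP in 50 mM Tris acetate pH 7.5, 10 mM Mg acetate, 0.01% Tween-20, 0.05% BSA; 6-point qHTS titration about 60 µM downward; luminescence read.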
Rab9 promoter act – qHTS Assay for Rab9 Promoter Activators | Huh7 Rab9 promoter-luciferase reporter, luminescence, 24 h | Potency, µM (highest dose often 9.22 µM), actives largely listed as activators | 320,000 compounds, 2.8% hits; further: nearly all actives have a fitted effect of over 60% in size
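Rab9 promoter-driven luciferase in stably transfected Huh7 cells; 1500 cells/well rested 2 h, exposed to compound in DMSO for 24 h at 37 °C, 5% CO2. Luminescence read 10 min after adding luciferase reagent at ambient temperature.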
SMN2 splice up – qHTS Assay for Enhancers of SMN2 Splice Variant Expression; 210,000 compounds, 2.8% hits; Potency, µM (series often up to 46.1 µM), hits mostly activators; HEK293 SMN2-luciferase splicing reporter, luminescence, 30-36 h; further: nearly all actives have a fitted effect of over 55% in size
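HEK293 cells carry an SMN2 minigene-luciferase reporter in which exon 7 inclusion puts luciferase in frame. Cells were seeded at 2000 cells/well, attached for 10-12 hours, then exposed to compounds for 30-36 hours at 37C before ONE-Glo luminescence.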
NPC1 promoter act – qHTS Assay for NPC1 Promoter Activators; Huh7 NPC1 promoter luciferase reporter, 24 h; Potency, µM (doses to about 9.22 µM), most hits filed as activators; 320,000 compounds, 2.4% hits; AID 485313, 2010; further: nearly all actives have a fitted effect of over 60% in size
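Huh7 cells stably carrying NPC1 promoter–luciferase, plated in Opti-MEM with 10% FBS for 2 h, were exposed to compound in DMSO for 24 h at 37 °C; luciferase reagent was added for 10 min and luminescence read.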
KinaseGlo FLuc – Counterscreen for Luciferase (Kinase-Glo TM) Inhibition; Luciferin 4-monooxygenase (Photuris pensylvanica), Q27757; Kinase-Glo luciferase, ATP luminescence, 8 min; Potency, µM (doses to about 38.3 µM), actives largely listed as inhibitors; 200,000 compounds, 0.28% hits; AID 1379, 2008; further: nearly all actives have a fitted effect of over 60% in size
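Recombinant Kinase-Glo luciferase, 10 uM ATP (linear range), luciferin; imidazole pH 7.2 / KCl / MgCl2 / Tween / BSA buffer; 8 min RT; luminescence.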
ELG1 genotox – qHTS screen for small molecules that induce genotoxicity in human embryonic kidney (HEK293T) cells expressing luciferase-tagged ELG1 | HEK293T ELG1-luciferase reporter, luminescence, 16 h | Potency, µM (doses to about 46 µM), hits mostly activators | 330,000 compounds, 1.3% hits | AID 504466, 2011; further: nearly all actives have a fitted effect of over 60% in size
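ELG1-luciferase HEK293T cells, 2,000/well; compound pinned in; 16 hr, 37 °C, 5% CO2; ONE-Glo, 30 min RT; luminescence on CCD imager.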
Hits are given with their value; - = inactive; ? = inconclusive; . = not tested or not shown. The call rests on the fitted dose curve; in most records, active means well fitted curve in the direction sought with a large enough effect; inconclusive means small, poorly fitted or top-dose-only effect, or another doubt; inactive means no such curve, though single readings can be large; an effect the other way counts as inactive or inconclusive.

SMILES	FLuc modulator	Rab9 promoter act	SMN2 splice up	NPC1 promoter act	KinaseGlo FLuc	ELG1 genotox
O=C(c1cc2ccccc2o1)N(Cc1nnc(-c2ccccc2Cl)o1)C1CC1	30.1µM	-	.	-	.	20.6µM
COc1ccc(C(=O)N/N=C(\C)CC(=O)Nc2ccc3ccccc3c2)c(OC)c1	-	-	.	-	.	-
COc1ccc(NC(=O)CSc2c(C(C)C)cnc3c2c(=O)n(C)c(=O)n3C)c(OC)c1	-	.	.	.	.	.
COc1ccccc1N1CCN(/N=C\c2ccccc2)CC1	15µM	?	.	?	.	?
N#Cc1cccc(CS(=O)(=O)c2nc3ccccc3s2)c1	.	.	-	.	-	.
Cc1ccc(-c2cc(C(=O)Nc3ccc(S(=O)(=O)Nc4nc(C)cc(C)n4)cc3)c3ccccc3n2)cc1	16.9µM	-	14.1µM	-	-	-
Cc1ccc2nc(-c3cccs3)c(Nc3c(C)cccc3C)n2c1	-	.	-	.	.	.
C/C(=N/NC(=O)c1ccc(Br)o1)c1ccncc1	?	-	-	-	-	-
Cc1ccc(-n2ncc3c(N4CCC(C)CC4)ncnc32)cc1C	1.51µM	.	.	.	.	.
Cc1ccc(-n2c(=O)c3oc4ccccc4c3n(Cc3ccccc3)c2=O)cc1C	-	.	.	.	.	.
CCCc1cc(C(=O)Nc2cccc([N+](=O)[O-])c2)cs1	11µM	?	.	?	.	-
CCC(Cc1ccccc1)NC(=O)C1=C(C)C(=O)OC12CCC(C)CC2 (stereo unspecified)	-	-	-	-	-	-
CCOc1cc(/C=N/Nc2nc(C)cc(=O)[nH]2)ccc1O	?	-	.	-	.	-
CCCCOc1ccc(-c2nnc(-c3cc[n+](C)cc3)o2)cc1	-	-	.	-	-	-
CNc1ncnc2ccc(-c3ccccc3OC)cc12	.	.	-	.	-	.
Cc1nc2cc(-c3ccc(Cl)cc3)nn2c(NCCN(C)C)c1C	13µM	-	.	?	-	?
CC1CCC(NC(=O)c2cc3ccccc3cc2O)CC1 (stereo unspecified)	5.4µM	2.2µM	.	?	.	-
CCCN(C(=O)Cn1ncc2c1-c1ccccc1OC2)c1cccc(C)c1	-	.	-	.	.	.
Clc1ccccc1CSc1nc2ccncc2[nH]1	15.1µM	3.55µM	12.6µM	?	?	18.4µM
CCOC(=O)COc1ccc(C)cc1C(=O)c1ccn2nc(-c3ccc(Cl)cc3)cc2n1	-	.	-	.	.	.
Cc1c(CC(=O)NCC(C)C)c(=O)oc2cc3c(cc12)CCC(C)(C)O3	?	-	.	-	.	-
O=C(OCC(=O)N1CCOCC1)c1ccccc1O	24µM	4µM	.	?	.	?
Cc1cc(-c2ccc(C)c(S(=O)(=O)NC(c3cccs3)C(C)C)c2)on1 (stereo unspecified)	-	.	.	.	.	.
Cc1ccsc1C(=O)OCC(=O)c1ccc(OC(F)F)cc1	1.1µM	?	.	-	.	-
Cc1cc(=O)oc2cc(OCC(=O)Nc3cccc(S(=O)(=O)N(C)C)c3)ccc12	-	-	-	-	-	-
SMILES	FLuc modulator	Rab9 promoter act	SMN2 splice up	NPC1 promoter act	KinaseGlo FLuc	ELG1 genotox
CCn1c(=O)cc(SCC(=O)NCCc2ccc(OC)cc2OC)c2ccccc21	-	.	-	.	.	.
Cc1ccc(S(=O)(=O)N(CC(=O)Nc2c(C)cccc2C)c2cccc(Cl)c2)cc1	-	.	-	.	.	.
CC(CNC(=O)c1cnn(-c2ccc(F)cc2)c1-n1cccc1)c1ccccc1 (stereo unspecified)	-	.	.	.	.	.
CC(C)Oc1ccc(-c2nc(NCC3CCCO3)c3ccccc3n2)cc1 (stereo unspecified)	9.5µM	-	.	-	.	-
Nc1cccc(-c2cn3ccsc3n2)c1	21µM	.	.	.	.	.
O=C(Cc1cccs1)N=Nc1c(O)[nH]c2ccccc12	?	-	.	-	.	-
COc1ccc(C(=O)/C=C/c2ccc(N(C)C)cc2)c(OC)c1	11µM	-	.	-	.	?
CCOC(=O)c1cnc2c(-c3ccc(Cl)cc3)cnn2c1C	0.6µM	0.89µM	11µM	1.8µM	-	2.6µM
